Key:
Assay in all cases: DAPPL (digital affinity profiling via proximity ligation, sequencing); 10 mM Tris-HCl pH 7.5, 50 mM NaCl, 1 mM DTT, 4% glycerol, room temperature, 30 min; GST-TFs on glutathione beads, 16-mer random dsDNA library, 0.1% formaldehyde crosslink after washing; high values mean tight binding
Settings in all cases: protein: recombinant; tags: N-terminal GST; dsDNA, one strand shown
FLI1 = target: T1, FLI1 (Homo sapiens, UniProt Q01543 1-452)
T1 sequence: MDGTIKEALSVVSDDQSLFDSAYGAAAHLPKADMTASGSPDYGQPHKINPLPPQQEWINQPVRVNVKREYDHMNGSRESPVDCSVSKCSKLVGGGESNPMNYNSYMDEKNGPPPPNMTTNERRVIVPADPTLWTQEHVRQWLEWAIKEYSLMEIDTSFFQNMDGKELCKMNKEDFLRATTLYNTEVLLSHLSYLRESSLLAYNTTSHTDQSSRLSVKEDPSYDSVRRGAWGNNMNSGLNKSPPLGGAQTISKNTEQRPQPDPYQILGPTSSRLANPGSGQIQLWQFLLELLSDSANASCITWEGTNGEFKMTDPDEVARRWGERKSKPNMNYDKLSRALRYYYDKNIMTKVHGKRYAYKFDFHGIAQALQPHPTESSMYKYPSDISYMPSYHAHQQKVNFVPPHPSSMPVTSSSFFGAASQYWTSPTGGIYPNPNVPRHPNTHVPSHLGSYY
In short: (§1)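 Human transcription factors were made in yeast as GST fusions, captured on glutathione beads and barcoded with DNA. With a tag-only sample included, the pool was incubated with 200 nmole of a random double-stranded 16-mer DNA library in Tris/NaCl/DTT/glycerol buffer at room temperature for 30 min, then crosslinked with 0.1% formaldehyde after washing, ligated by proximity, amplified and sequenced. For binding signal, each hexamer's read frequency for a factor is divided by its frequency for the tag-only sample.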

ELK1 = target: T2, ELK1 (Homo sapiens, UniProt P19419 1-428)
T2 sequence: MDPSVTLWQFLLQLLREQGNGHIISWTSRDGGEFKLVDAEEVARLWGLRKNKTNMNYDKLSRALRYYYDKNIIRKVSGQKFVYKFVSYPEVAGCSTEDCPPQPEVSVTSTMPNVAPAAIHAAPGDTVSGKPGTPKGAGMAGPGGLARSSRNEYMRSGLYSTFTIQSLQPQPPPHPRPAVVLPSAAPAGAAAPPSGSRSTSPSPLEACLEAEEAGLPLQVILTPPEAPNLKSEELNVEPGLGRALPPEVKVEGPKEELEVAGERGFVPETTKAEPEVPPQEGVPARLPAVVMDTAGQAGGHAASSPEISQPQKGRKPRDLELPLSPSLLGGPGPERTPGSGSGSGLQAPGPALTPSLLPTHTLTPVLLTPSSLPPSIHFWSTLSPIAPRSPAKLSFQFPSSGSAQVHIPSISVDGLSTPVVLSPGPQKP
In short: as §1

GABPA = target: T3, GABPA (Homo sapiens, UniProt Q06546 1-454)
T3 sequence: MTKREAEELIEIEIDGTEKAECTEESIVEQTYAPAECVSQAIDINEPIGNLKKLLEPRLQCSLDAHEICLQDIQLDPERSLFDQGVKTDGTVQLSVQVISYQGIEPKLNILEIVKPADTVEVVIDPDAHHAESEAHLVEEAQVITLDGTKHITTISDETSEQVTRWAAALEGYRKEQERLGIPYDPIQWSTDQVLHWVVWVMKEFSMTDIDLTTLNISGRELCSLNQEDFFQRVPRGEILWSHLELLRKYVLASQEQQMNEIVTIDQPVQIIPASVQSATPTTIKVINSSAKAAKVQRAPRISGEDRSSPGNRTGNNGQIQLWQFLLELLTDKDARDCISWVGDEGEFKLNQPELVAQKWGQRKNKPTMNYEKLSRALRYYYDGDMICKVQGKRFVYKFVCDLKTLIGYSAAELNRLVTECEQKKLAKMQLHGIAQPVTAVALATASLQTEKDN
In short: as §1

ERG = target: T4, ERG (Homo sapiens, UniProt P11308 1-479)
T4 sequence: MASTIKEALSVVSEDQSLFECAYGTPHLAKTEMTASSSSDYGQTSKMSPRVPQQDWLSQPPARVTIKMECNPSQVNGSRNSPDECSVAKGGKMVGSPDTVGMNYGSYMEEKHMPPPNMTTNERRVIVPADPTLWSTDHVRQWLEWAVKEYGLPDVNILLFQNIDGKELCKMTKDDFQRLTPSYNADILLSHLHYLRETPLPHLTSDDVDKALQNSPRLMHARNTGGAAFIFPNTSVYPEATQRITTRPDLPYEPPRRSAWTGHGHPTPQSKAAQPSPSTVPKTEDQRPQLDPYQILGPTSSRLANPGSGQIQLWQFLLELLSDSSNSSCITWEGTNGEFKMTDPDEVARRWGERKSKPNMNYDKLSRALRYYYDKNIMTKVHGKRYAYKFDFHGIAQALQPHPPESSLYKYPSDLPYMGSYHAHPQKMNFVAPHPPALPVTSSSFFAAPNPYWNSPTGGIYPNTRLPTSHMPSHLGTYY
In short: as §1

ELF1 = ELF1 (Homo sapiens, UniProt P32519 1-619)
In short: as §1

EHF = target: T5, EHF (Homo sapiens, UniProt Q9NZC4 1-300)
T5 sequence: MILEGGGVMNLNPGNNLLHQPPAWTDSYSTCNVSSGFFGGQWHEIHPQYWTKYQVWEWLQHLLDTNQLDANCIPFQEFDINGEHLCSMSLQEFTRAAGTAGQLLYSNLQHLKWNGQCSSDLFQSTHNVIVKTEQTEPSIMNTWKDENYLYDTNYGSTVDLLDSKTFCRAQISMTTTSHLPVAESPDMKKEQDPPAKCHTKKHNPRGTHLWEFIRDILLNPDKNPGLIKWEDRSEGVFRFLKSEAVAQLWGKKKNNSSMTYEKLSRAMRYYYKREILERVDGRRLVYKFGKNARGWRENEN
In short: as §1

SPI1 = SPI1 (Homo sapiens, UniProt P17947 1-270)
In short: as §1

SPIB = SPIB (Homo sapiens, UniProt Q01892 1-262)
In short: as §1

ELK3 = target: T6, ELK3 (Homo sapiens, UniProt P41970 1-407)
T6 sequence: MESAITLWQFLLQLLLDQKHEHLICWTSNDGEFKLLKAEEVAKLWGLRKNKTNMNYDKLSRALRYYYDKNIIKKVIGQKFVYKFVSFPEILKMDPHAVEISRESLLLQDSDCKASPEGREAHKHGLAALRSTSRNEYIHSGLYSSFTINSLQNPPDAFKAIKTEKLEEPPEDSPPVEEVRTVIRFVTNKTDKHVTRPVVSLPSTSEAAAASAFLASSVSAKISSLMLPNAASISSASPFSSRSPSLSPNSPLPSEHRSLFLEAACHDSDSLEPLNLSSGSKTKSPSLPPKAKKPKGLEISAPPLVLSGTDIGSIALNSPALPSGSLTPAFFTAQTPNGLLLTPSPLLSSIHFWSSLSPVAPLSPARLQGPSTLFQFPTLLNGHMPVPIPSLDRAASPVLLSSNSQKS
In short: as §1

FEV = target: T7, FEV (Homo sapiens, UniProt Q99581 1-238)
T7 sequence: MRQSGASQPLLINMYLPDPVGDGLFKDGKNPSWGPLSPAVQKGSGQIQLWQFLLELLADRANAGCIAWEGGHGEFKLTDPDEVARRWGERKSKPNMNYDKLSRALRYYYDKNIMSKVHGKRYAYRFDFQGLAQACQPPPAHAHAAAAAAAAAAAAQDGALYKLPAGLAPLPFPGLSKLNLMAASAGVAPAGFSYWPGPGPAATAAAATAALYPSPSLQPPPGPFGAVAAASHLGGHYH
In short: as §1

ETV5 = ETV5 (Homo sapiens, UniProt P41161 1-510)
In short: as §1

SPIC = target: T8, SPIC (Homo sapiens, UniProt Q8N5J4 1-248)
T8 sequence: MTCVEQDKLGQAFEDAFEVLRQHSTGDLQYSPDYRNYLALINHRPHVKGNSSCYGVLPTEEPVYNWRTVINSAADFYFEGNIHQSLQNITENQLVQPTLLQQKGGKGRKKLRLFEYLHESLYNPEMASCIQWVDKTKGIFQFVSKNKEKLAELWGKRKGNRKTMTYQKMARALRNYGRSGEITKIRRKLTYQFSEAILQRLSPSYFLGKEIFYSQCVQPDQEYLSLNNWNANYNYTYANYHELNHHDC
In short: as §1

ELF4 = ELF4 (Homo sapiens, UniProt Q99607 1-663)
In short: as §1

ELK4 = target: T9, ELK4 (Homo sapiens, UniProt P28324-2 1-405)
T9 sequence: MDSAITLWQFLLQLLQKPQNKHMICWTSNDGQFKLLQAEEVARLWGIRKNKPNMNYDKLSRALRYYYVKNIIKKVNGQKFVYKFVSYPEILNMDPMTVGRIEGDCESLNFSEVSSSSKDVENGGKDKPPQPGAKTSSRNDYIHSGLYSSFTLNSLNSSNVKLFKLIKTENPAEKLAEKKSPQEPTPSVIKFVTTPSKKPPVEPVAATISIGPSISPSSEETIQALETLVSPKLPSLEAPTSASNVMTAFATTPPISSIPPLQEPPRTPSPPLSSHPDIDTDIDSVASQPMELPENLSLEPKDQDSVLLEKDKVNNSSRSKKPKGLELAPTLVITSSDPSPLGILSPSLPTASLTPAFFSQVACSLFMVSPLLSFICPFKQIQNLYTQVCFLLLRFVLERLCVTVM
In short: as §1

ETV2 = target: T10, ETV2 (Homo sapiens, UniProt O00321 1-342)
T10 sequence: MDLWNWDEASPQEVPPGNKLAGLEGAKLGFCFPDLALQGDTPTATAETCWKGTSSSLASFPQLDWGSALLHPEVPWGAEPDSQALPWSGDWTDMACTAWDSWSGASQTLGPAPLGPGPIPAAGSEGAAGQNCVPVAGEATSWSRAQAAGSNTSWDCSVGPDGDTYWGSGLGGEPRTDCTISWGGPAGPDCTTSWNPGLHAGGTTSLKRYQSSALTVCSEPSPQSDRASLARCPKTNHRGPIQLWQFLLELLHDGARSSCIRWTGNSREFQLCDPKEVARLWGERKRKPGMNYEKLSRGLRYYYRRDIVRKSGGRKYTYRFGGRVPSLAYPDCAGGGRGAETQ
In short: as §1

ELF3 = target: T11, ELF3 (Homo sapiens, UniProt P78545 1-371)
T11 sequence: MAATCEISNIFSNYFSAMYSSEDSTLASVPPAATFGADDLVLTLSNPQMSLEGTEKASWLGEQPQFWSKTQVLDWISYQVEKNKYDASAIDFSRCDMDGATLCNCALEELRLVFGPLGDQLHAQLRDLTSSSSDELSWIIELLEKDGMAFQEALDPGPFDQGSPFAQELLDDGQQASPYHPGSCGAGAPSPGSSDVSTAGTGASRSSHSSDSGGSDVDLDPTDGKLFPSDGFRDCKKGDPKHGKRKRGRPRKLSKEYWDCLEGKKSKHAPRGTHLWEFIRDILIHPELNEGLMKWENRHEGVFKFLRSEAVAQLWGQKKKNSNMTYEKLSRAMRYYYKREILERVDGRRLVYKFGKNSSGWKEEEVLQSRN
In short: as §1

ETV1 = ETV1 (Homo sapiens, UniProt P50549 1-477)
In short: as §1

Chain of ETV5 (P41161 whole entry): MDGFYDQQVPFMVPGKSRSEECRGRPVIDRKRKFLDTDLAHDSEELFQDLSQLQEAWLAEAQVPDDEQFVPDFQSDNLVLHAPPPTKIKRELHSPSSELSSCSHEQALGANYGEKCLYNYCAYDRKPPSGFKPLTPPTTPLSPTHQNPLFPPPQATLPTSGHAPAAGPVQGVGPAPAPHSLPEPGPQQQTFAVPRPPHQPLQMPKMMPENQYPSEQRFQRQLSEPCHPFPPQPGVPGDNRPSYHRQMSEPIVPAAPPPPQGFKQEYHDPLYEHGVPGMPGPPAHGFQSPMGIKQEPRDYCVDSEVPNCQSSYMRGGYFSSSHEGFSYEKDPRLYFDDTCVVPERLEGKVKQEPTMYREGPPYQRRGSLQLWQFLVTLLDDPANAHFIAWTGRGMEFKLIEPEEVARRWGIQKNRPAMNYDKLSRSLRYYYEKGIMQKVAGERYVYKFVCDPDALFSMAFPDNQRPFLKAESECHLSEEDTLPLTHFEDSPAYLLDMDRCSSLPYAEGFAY
Chain of ELF1 (P32519 whole entry): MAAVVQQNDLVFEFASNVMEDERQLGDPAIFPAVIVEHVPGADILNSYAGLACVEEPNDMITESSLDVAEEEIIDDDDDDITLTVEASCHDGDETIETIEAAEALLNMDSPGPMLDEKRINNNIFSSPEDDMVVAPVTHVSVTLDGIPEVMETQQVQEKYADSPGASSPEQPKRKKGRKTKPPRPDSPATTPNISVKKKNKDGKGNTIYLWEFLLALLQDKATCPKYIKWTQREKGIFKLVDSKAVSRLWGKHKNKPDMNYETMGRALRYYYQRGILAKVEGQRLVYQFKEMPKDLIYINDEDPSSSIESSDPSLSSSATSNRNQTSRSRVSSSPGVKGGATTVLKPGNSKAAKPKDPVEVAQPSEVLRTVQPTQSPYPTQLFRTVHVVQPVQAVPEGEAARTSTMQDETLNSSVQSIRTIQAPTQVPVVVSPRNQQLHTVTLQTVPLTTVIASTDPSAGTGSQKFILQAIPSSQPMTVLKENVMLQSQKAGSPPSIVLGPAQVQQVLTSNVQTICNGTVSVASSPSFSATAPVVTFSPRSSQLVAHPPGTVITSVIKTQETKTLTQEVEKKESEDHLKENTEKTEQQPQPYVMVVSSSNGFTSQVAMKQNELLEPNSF
Chain of ETV1 (P50549 whole entry): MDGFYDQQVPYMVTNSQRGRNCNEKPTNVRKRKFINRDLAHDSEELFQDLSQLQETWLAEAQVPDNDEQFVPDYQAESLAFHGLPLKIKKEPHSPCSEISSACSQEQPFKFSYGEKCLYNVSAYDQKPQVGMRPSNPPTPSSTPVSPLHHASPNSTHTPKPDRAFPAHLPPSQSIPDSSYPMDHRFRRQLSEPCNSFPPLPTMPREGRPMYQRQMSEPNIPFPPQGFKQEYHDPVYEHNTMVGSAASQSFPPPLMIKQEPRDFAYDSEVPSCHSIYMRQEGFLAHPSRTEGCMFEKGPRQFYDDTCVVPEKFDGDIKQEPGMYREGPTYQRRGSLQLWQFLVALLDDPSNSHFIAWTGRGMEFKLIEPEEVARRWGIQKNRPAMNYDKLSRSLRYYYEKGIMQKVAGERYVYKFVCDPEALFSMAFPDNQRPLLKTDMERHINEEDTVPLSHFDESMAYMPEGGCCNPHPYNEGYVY
Chain of SPIB (Q01892 whole entry): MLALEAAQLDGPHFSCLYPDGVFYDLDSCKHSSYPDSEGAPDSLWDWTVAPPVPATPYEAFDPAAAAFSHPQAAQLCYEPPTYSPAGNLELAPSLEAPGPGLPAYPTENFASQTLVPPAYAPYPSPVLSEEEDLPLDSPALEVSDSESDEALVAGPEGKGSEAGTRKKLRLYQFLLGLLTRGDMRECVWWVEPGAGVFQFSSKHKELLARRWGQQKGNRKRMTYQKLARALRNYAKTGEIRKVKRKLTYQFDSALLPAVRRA
Chain of ELF4 (Q99607 whole entry): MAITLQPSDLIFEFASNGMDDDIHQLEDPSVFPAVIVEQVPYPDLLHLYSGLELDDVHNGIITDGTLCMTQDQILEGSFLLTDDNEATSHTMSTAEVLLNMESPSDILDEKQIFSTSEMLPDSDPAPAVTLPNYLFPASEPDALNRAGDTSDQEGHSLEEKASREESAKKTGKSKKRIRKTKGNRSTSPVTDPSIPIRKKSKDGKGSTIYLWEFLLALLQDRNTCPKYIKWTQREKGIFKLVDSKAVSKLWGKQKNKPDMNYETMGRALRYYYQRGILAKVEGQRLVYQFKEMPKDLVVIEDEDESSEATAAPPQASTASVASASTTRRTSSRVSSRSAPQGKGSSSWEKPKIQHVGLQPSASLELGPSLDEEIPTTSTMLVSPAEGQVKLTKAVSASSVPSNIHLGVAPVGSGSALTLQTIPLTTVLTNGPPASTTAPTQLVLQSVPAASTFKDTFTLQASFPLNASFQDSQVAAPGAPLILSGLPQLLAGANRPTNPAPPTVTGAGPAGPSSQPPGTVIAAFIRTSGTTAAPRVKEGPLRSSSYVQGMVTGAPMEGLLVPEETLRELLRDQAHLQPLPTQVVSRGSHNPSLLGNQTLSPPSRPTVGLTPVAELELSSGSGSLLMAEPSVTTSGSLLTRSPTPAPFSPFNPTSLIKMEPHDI

Sequence	binding signal (FLI1)	binding signal (ELK1)	binding signal (GABPA)	binding signal (ERG)	binding signal (ELF1)	binding signal (EHF)	binding signal (SPI1)	binding signal (SPIB)	binding signal (ELK3)	binding signal (FEV)	binding signal (ETV5)	binding signal (SPIC)	binding signal (ELF4)	binding signal (ELK4)	binding signal (ETV2)	binding signal (ELF3)	binding signal (ETV1)
GAAGCG	1.37 fold enrichment (6-mer frequency, TF over GST control)	1.24 fold enrichment (6-mer frequency, TF over GST control)	1.27 fold enrichment (6-mer frequency, TF over GST control)	1.42 fold enrichment (6-mer frequency, TF over GST control)	1.29 fold enrichment (6-mer frequency, TF over GST control)	1.53 fold enrichment (6-mer frequency, TF over GST control)	1.43 fold enrichment (6-mer frequency, TF over GST control)	1.28 fold enrichment (6-mer frequency, TF over GST control)	1.49 fold enrichment (6-mer frequency, TF over GST control)	1.37 fold enrichment (6-mer frequency, TF over GST control)	1.33 fold enrichment (6-mer frequency, TF over GST control)	1.27 fold enrichment (6-mer frequency, TF over GST control)	1.2 fold enrichment (6-mer frequency, TF over GST control)	1.2 fold enrichment (6-mer frequency, TF over GST control)	1.19 fold enrichment (6-mer frequency, TF over GST control)	1.22 fold enrichment (6-mer frequency, TF over GST control)	1.38 fold enrichment (6-mer frequency, TF over GST control)
TGACGC	1.1 fold enrichment (6-mer frequency, TF over GST control)	1.22 fold enrichment (6-mer frequency, TF over GST control)	1.15 fold enrichment (6-mer frequency, TF over GST control)	1.13 fold enrichment (6-mer frequency, TF over GST control)	1.3 fold enrichment (6-mer frequency, TF over GST control)	1.21 fold enrichment (6-mer frequency, TF over GST control)	1.15 fold enrichment (6-mer frequency, TF over GST control)	1.24 fold enrichment (6-mer frequency, TF over GST control)	1.1 fold enrichment (6-mer frequency, TF over GST control)	1.13 fold enrichment (6-mer frequency, TF over GST control)	1.28 fold enrichment (6-mer frequency, TF over GST control)	1.18 fold enrichment (6-mer frequency, TF over GST control)	1.37 fold enrichment (6-mer frequency, TF over GST control)	1.3 fold enrichment (6-mer frequency, TF over GST control)	1.18 fold enrichment (6-mer frequency, TF over GST control)	1.11 fold enrichment (6-mer frequency, TF over GST control)	1.07 fold enrichment (6-mer frequency, TF over GST control)
ACCTGA	1.06 fold enrichment (6-mer frequency, TF over GST control)	1.12 fold enrichment (6-mer frequency, TF over GST control)	1.03 fold enrichment (6-mer frequency, TF over GST control)	1.12 fold enrichment (6-mer frequency, TF over GST control)	1.14 fold enrichment (6-mer frequency, TF over GST control)	1.09 fold enrichment (6-mer frequency, TF over GST control)	1.01 fold enrichment (6-mer frequency, TF over GST control)	1.1 fold enrichment (6-mer frequency, TF over GST control)	1.07 fold enrichment (6-mer frequency, TF over GST control)	1.13 fold enrichment (6-mer frequency, TF over GST control)	1.07 fold enrichment (6-mer frequency, TF over GST control)	1 fold enrichment (6-mer frequency, TF over GST control)	1.15 fold enrichment (6-mer frequency, TF over GST control)	1.14 fold enrichment (6-mer frequency, TF over GST control)	1.02 fold enrichment (6-mer frequency, TF over GST control)	1.14 fold enrichment (6-mer frequency, TF over GST control)	1.06 fold enrichment (6-mer frequency, TF over GST control)
